Results taken from PubChem BioAssay.
For some assays here: Entries with a potency or affinity are not part of this list. Activity calls are given as the source filed them.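 The calls were made as follows, unless noted: active = compound raising the membrane signal above positive-control mean plus 3 SD in both repeats, and a primary screen hit; inactive = the rest.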

Columns and labels:
[1] = test system: TRPC4 beta (transient receptor potential cation channel C4), mouse; assay: TRPC4 cation channel opening, retest – cell-based, Fluo4 calcium, HEK293 TRPC4beta/mu-opioid, duplicates, 10 µM, confirmation (AID 2426;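 active = fluorescence ratio normalized to control raised more than 50% in primary screen plus both repeat runs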;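 as to activation: percent rise of integrated ratio over buffer wells lacking compound which define 0%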); details: Fluo4 calcium fluorescence, at 10 µM; stronger effect = higher value
[2] = test system: transient receptor potential cation channel C4 beta (TRPC4), mouse; assay: TRPC4 cation channel opening, second retest – cell-based, second round, Fluo4, HEK293 TRPC4beta/mu-opioid, 1 µM, confirmation (AID 2461;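 active = primary screen active and over 50% activation in each of two duplicate runs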;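 as to activation: 0% = wells without test compound as baseline of integrated fluorescence ratio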); details: Fluo4 calcium fluorescence, at 1 µM; stronger effect = higher value
[3] = test system: TRPC4 (transient receptor potential cation channel C4 beta), mouse; assay: potentiation of DAMGO EC20 TRPC4 response – cell-based, second round, Fluo-4, HEK293 TRPC4beta/mu-opioid, 1 µM, confirmation (AID 2554;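 active = primary screen hit whose fluorescence ratio, in both repeats, exceeds the weak agonist control mean by 3 SD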); details: DAMGO EC20, Fluo-4 calcium flux, at 1 µM; stronger effect = higher value
[4] = test system: TRPC4 beta (transient receptor potential cation channel C4), mouse; assay: potentiation of DAMGO EC20 TRPC4 response – cell-based, Fluo-4, HEK293 TRPC4beta/mu-opioid, confirmation (AID 2555;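 active = primary screen hit whose calcium fluorescence ratio, in both repeats, exceeds the weak agonist control mean by 3 SD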); details: DAMGO EC20, Fluo-4 calcium flux, at 10 µM; stronger effect = higher value
[5] = molecular target: Short transient receptor potential channel 4 (Mus musculus) (UniProt Q9QUQ5); assay: blockers of DAMGO-evoked TRPC4 calcium flux – cell-based, Fluo4, HEK293 TRPC4beta/mu-opioid, confirmation (AID 2636;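 active = calcium signal cut by more than 3 SD below the full-agonist control yet still positive, in both repeats and the earlier primary screen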); details: at 10 µM; stronger effect = higher value
[6] = molecular target: Short transient receptor potential channel 4 (Mus musculus) (UniProt Q9QUQ5); assay: blockers of DAMGO-evoked TRPC4 calcium flux – cell-based, second round, Fluo4, HEK293 TRPC4beta/mu-opioid, 1 µM, confirmation (AID 2637;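 active = calcium signal ratio cut to more than 3 SD under the fully stimulated control mean yet still positive, in both repeats and the primary screen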;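 as to inhibition: percent of integrated ratio relative to wells lacking test compound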); details: at 1 µM; stronger effect = higher value
[7] = molecular target: Short transient receptor potential channel 4 (Mus musculus) (UniProt Q9QUQ5); assay: potentiation of DAMGO-evoked TRPC4 calcium signal – cell-based, HEK293 TRPC4/mu-opioid, Fluo-4 calcium, EC20 DAMGO, dose response (AID 434941;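 active = earlier screen potentiator hit that boosts the TRPC4 ion channel at some dose, with a dose response; inactive = no potentiation, no dose response, or not a prior hit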;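 also: calcium entry triggered by an EC20 dose of DAMGO at the co-expressed mu-opioid receptor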)
[8] = molecular target: Short transient receptor potential channel 4 (Mus musculus) (UniProt Q9QUQ5); assay: block of DAMGO-driven TRPC4 calcium entry – cell-based, HEK293 TRPC4/mu-opioid, Fluo-4 calcium, dose response (AID 434942;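 active = primary screen inhibitor hit that blocks the TRPC4 channel at some tested dose, yielding a dose curve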)
[9] = molecular target: Short transient receptor potential channel 6 (Mus musculus) (UniProt Q61143); assay: TRPC6 blockade by TRPC4 inhibitor hits – cell-based, HEK293, membrane potential dye, duplicate, selectivity assay for TRPC4 inhibitor project, confirmation (AID 434948;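 active = active in primary screen and both duplicates, each dropping signal beyond three positive-control SD with fluorescence still positive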); details: HEK293 TRPC6, membrane potential dye fluorescence, at 10 µM, stimulated with maximal-effect acetylcholine; stronger effect = higher value
[10] = molecular target: Short transient receptor potential channel 6 (Mus musculus) (UniProt Q61143); assay: TRPC6 opening by TRPC4 activator hits – cell-based, HEK293, membrane potential dye, duplicate, selectivity assay for TRPC4 activator project, confirmation (AID 434950;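 active = membrane potential signal rise above negative control mean plus 3 SD in both duplicates, also active in the earlier TRPC4 screen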;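 as to activation: 0% = buffer only wells and 100% = acetylcholine maximal-effect wells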); details: HEK293 TRPC6, membrane potential fluorescence, at 10 µM; activation: stronger effect = higher value; outcome: activation
[11] = molecular target: Short transient receptor potential channel 6 (Mus musculus) (UniProt Q61143); assay: positive modulators of mouse TRPC6 channel – HEK293 cells, membrane potential dye, duplicate, selectivity assay for TRPC4 potentiator project, confirmation (AID 434952); details: HEK293 TRPC6, membrane potential dye fluorescence, at 10 µM, maximal acetylcholine added after compound; stronger effect = higher value
[12] = molecular target: Short transient receptor potential channel 4 (Mus musculus) (UniProt Q9QUQ5); assay: calcium flux activators in TRPC4/5HT1a cells, counter-screen for TRPC4 activator project, cell-based, second counter screen, HEK293 TRPC4/5HT1a, Fluo-4 (AID 434977;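 active = calcium signal rise above buffer-control mean plus 5 SD in both duplicates, and also a hit in the primary screen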;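 as to activation: plate controls were assay buffer for no effect and maximal serotonin response for full effect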); details: Fluo-4 calcium flux, at 10 µM; stronger effect = higher value
[13] = serotonin-gated TRPC4 signal block – cell-based, second counter screen, HEK293 TRPC4/5HT1a, Fluo-4, counter-screen for TRPC4 inhibitor project, confirmation (AID 434978;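 active = primary screen active whose calcium signal fell more than 3 SD beyond the full-serotonin control mean in both duplicate plates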;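 as to outcome: serotonin given first at submaximal then at maximal dose after compound preincubation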); details: Fluo-4 calcium flux, at 10 µM, serotonin added to trigger calcium flux; stronger effect = higher value
[14] = test system: TRPC4 (mouse), co-expressed with 5HT1a in HEK293; assay: enhancement of serotonin-evoked TRPC4 response – cell-based, second counter screen, HEK293 TRPC4/5HT1a, Fluo-4, counter-screen for TRPC4 potentiator project, confirmation (AID 434979;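 active = signal rise over 3 SD above mean of control wells given weak agonist, in both repeats and first screen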); details: Fluo-4 calcium flux, at 10 µM, serotonin added at its EC20 dose; stronger effect = higher value
[15] = nonspecific calcium rise without TRPC4 – cell-based, HEK293 mu-opioid receptor line, counter-screen for TRPC4 activator project, confirmation (AID 449723;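 active = hit in primary screen, with calcium signal over 5 SD above buffer well mean in both duplicates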;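 also: counter screen cells carry the mu-opioid receptor alone and lack TRPC4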); details: HEK293 mu-opioid cells, Fluo-4 calcium fluorescence, at 10 µM; stronger effect = higher value
[16] = nonspecific potentiation of DAMGO calcium response – cell-based, HEK293 mu-opioid receptor line, counter-screen for TRPC4 allosteric potentiator project, confirmation (AID 449724;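 active = calcium signal rise more than 3 SD above the low-dose agonist control mean, in both duplicate plates and the primary screen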); details: HEK293 mu-opioid receptor cells, Fluo-4 calcium flux, at 10 µM, compound added before EC20 DAMGO stimulus; stronger effect = higher value
[17] = nonspecific flux increase, KCNQ1-free cells – parental CHO cells, counter-screen for KCNQ1 potentiator project (AID 493006;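 active = duplicate-averaged activation above buffer control mean plus 5 SD of those controls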;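 as to activation: fluorescence ratio of max minus min over baseline after K+ and Tl+ depolarization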); details: parental CHO-K1 cells, FluxOR thallium flux, at 10 µM; stronger effect = higher value
[18] = molecular target: Potassium voltage-gated channel subfamily KQT member 1 (Homo sapiens) (UniProt P51787); assay: enhancement of KCNQ1 channel thallium flux – FluxOR thallium flux, CHO cells, duplicates, confirmation (AID 493007;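 active = potentiation averaged over duplicate wells exceeding buffer-only control mean by more than 3 SD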;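 as to outcome: cells depolarized by a potassium plus thallium sulfate stimulus after compound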;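 as to potentiation: 0% = buffer-only wells and 100% = R-L3 activator control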); details: KCNQ1 cell line, FluxOR thallium flux fluorescence, at 10 µM; stronger effect = higher value, % of reference activator effect, buffer zero
[19] = molecular target: Potassium voltage-gated channel subfamily KQT member 2 (Rattus norvegicus) (UniProt O88943); assay: KCNQ2 thallium flux enhancement – KCNQ2-CHO-K1 cells, selectivity assay for KCNQ1 potentiator project (AID 493009;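 active = mean duplicate potentiation above the buffer control mean plus 5 SD of buffer wells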;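 also: assay conditions were tuned for KCNQ1 rather than KCNQ2 modulators; signal is max minus min fluorescence divided by baseline after thallium stimulus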); details: FluxOR thallium flux fluorescence, at 10 µM; stronger effect = higher value, scaled: buffer 0, activator control 100
[20] = molecular target: Potassium voltage-gated channel subfamily KQT member 1 (Homo sapiens) (UniProt P51787); assay: KCNQ1 activators by electrophysiology – IonWorks patch clamp, KCNQ1-CHO cells, orthogonal assay for KCNQ1 potentiator project, confirmation (AID 493184;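 active = current rise at least 3 SD above the untreated control mean in each of two repeat wells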;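 as to current potentiation: percent change of the same well's current before compound addition so 0% = no change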); details: automated patch clamp current, at 10 µM; stronger effect = higher value

Short transient receptor potential channel 6 (Mus musculus), sequence (Q61143 whole entry, looked up): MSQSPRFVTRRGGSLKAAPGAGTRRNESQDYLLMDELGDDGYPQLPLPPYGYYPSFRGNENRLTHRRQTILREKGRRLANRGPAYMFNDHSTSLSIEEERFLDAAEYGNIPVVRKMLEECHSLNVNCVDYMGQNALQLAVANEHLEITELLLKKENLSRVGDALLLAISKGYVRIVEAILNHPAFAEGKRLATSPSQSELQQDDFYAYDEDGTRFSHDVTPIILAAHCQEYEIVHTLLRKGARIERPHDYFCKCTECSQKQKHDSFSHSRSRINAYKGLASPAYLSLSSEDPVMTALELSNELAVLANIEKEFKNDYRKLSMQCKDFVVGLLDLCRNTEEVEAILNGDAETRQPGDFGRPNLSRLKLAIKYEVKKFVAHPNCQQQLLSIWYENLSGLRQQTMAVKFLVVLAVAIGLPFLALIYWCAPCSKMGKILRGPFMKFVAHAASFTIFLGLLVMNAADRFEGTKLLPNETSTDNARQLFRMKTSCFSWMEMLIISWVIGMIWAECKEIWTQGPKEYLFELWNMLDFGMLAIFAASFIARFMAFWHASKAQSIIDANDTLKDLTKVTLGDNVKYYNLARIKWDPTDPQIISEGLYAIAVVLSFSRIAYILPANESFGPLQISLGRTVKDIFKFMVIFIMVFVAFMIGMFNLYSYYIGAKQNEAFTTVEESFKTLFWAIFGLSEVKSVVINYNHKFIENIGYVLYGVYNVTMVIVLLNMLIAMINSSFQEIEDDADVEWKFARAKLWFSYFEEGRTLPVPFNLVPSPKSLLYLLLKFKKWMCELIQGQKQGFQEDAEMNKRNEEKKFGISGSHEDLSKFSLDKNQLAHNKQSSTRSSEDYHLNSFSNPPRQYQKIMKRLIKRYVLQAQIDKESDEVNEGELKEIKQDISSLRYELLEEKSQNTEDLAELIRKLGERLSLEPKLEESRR
Potassium voltage-gated channel subfamily KQT member 2 (Rattus norvegicus), sequence (O88943 whole entry, looked up): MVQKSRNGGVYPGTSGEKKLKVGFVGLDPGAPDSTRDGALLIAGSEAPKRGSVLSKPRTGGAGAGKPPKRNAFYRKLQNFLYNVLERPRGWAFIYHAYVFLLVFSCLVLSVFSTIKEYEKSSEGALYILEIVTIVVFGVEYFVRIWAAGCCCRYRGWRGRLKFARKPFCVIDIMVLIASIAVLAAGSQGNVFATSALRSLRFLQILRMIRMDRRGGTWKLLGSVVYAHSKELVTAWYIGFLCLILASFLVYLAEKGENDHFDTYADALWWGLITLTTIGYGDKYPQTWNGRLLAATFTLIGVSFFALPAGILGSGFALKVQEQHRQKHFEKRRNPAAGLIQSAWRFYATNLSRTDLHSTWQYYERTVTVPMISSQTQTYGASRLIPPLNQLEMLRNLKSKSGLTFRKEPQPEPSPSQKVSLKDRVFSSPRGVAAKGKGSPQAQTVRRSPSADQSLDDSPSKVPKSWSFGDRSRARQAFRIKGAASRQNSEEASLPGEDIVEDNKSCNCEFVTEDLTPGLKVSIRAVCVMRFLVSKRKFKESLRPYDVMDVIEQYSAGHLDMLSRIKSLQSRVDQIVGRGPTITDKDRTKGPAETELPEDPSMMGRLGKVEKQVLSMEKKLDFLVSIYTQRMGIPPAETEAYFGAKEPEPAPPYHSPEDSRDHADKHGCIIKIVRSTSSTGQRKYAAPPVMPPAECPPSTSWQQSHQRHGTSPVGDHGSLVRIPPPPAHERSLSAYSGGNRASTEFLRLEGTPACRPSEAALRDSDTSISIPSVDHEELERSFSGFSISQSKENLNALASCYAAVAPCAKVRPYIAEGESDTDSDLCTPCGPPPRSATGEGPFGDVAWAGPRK
Short transient receptor potential channel 4 (Mus musculus), sequence (Q9QUQ5 whole entry, looked up): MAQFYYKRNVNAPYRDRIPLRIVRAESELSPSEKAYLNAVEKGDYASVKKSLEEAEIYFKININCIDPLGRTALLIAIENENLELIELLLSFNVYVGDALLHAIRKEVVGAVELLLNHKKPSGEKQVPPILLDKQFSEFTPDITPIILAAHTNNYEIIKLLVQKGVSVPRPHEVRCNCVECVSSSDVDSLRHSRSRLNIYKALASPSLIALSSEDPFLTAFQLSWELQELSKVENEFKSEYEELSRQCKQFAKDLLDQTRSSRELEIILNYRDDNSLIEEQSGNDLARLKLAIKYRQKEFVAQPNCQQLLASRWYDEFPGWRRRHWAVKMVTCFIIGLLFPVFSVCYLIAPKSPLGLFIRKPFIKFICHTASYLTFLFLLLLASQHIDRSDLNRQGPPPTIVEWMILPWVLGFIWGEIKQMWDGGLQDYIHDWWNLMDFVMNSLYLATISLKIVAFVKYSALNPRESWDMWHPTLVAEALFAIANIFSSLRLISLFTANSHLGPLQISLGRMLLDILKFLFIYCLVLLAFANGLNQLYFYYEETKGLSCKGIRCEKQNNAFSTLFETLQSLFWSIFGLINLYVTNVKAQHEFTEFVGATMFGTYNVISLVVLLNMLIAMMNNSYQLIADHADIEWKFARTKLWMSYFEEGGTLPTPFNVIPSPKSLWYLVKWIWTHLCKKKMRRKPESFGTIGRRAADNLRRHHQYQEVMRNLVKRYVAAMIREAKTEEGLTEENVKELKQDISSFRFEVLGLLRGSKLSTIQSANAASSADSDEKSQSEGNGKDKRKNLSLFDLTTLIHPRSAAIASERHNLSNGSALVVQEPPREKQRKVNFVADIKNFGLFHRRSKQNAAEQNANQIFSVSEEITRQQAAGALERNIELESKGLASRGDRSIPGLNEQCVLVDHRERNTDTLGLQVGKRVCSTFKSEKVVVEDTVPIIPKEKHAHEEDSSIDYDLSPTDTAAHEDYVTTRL
Potassium voltage-gated channel subfamily KQT member 1 (Homo sapiens), sequence (P51787 whole entry, looked up): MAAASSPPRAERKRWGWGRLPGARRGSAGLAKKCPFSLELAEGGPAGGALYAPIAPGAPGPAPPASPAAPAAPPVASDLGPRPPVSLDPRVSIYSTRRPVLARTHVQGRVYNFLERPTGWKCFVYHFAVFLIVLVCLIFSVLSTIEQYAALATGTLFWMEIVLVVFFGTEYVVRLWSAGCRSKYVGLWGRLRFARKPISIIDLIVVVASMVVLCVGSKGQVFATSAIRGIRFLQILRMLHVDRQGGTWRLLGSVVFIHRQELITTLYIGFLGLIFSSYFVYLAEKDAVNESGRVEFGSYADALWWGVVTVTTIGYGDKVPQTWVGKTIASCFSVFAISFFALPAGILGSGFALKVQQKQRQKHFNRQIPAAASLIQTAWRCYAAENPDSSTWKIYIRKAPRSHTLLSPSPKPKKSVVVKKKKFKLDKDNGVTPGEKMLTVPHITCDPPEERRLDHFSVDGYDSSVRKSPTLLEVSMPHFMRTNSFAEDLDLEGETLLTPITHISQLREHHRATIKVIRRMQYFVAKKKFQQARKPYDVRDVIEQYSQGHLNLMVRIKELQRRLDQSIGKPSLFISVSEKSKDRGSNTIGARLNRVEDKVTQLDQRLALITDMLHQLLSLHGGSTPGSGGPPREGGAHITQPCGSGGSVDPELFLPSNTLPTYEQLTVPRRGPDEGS

Cc1ccc2c(C)c(C(=O)N(Cc3cccs3)C3CCS(=O)(=O)C3)oc2c1 (stereo not drawn)
active: activation [10] 34.5%
inactive: outcome [1] | outcome [2] | outcome [3] | outcome [4] | outcome [5] | outcome [6] | outcome [7] | outcome [8] | outcome [9] | outcome [11] | outcome [12] | outcome [13] | outcome [14] | outcome [15] | outcome [16]

CC[C@@H](C(=O)[C@@H](C)[C@@H](O)[C@H](C)CCc1ccc(C)c(O)c1C(=O)O)[C@H]1O[C@](CC)([C@H]2CC[C@](O)(CC)[C@H](C)O2)C[C@@H]1C
active: activation [1] 472% | activation [10] 58.5% | activation [12] 177% | activation [15] 82.7% | activation [17] 558% | potentiation [18] 149% | potentiation [19] 502%
inactive: outcome [2] | outcome [3] | outcome [4] | outcome [5] | outcome [6] | outcome [7] | outcome [8] | outcome [9] | outcome [11] | outcome [13] | outcome [14] | outcome [16] | outcome [20]

CCCOc1ccc(C(=O)NNC(=S)NC(=O)c2ccco2)cc1
active: activation [1] 223% | activation [10] 38.5% | activation [12] 143% | activation [15] 61.8% | activation [17] 195% | potentiation [18] 212% | potentiation [19] 340%
inactive: outcome [2] | outcome [3] | outcome [4] | outcome [5] | outcome [6] | outcome [7] | outcome [8] | outcome [9] | outcome [11] | outcome [13] | outcome [14] | outcome [16] | outcome [20]

COc1ccccc1CCC(=O)Nc1cc(S(=O)(=O)N2CCCCC2)ccc1N1CCN(C)CC1
inactive: outcome [3] | outcome [4] | outcome [5] | outcome [6] | outcome [7] | outcome [8] | outcome [9] | outcome [10] | outcome [11] | outcome [13] | outcome [14] | outcome [15] | outcome [16]
active: activation [1] 153% | activation [2] 67% | activation [12] 32.8%

Cc1cccc(C(=O)NC(=S)NNC(=O)c2cccs2)c1
inactive: outcome [2] | outcome [3] | outcome [4] | outcome [5] | outcome [6] | outcome [7] | outcome [8] | outcome [9] | outcome [11] | outcome [13] | outcome [14] | outcome [16]
active: activation [1] 226% | activation [10] 34.5% | activation [12] 125% | activation [15] 67.1% | activation [17] 142% | potentiation [18] 75% | potentiation [19] 210% | current potentiation [20] 22.2%

O=c1c2cc(Br)ccc2nc(-c2ccc(Cl)cc2)n1O
active: activation [1] 268% | activation [12] 102% | activation [15] 31.7% | activation [17] 654% | potentiation [18] 354% | potentiation [19] 708%
inactive: outcome [2] | outcome [3] | outcome [4] | outcome [5] | outcome [6] | outcome [7] | outcome [8] | outcome [9] | outcome [10] | outcome [11] | outcome [13] | outcome [14] | outcome [16] | outcome [20]

Clc1ccc(OCCNCCc2ccccc2)cc1
inactive: outcome [1] | outcome [2] | outcome [3] | outcome [4] | outcome [5] | outcome [6] | outcome [7] | outcome [8] | outcome [9] | outcome [11] | outcome [13] | outcome [14] | outcome [15] | outcome [16]
active: activation [10] 53% | activation [12] 24.4%

COC(=O)C1=NN(C(=O)c2cccc(Br)c2)C(O)(c2ccc(Cl)cc2)C1 (stereo not drawn)
active: activation [1] 121% | activation [12] 98.1% | activation [17] 575% | potentiation [18] 318% | potentiation [19] 745%
inactive: outcome [2] | outcome [3] | outcome [4] | outcome [5] | outcome [6] | outcome [7] | outcome [8] | outcome [9] | outcome [10] | outcome [11] | outcome [13] | outcome [14] | outcome [15] | outcome [16] | outcome [20]

Cc1cccc(C(=O)NC(=S)NNC(=O)c2ccccc2Cl)c1
active: activation [1] 201% | activation [10] 34% | activation [12] 138% | activation [15] 85.8% | potentiation [18] 50.5% | potentiation [19] 158%
inactive: outcome [2] | outcome [3] | outcome [4] | outcome [5] | outcome [6] | outcome [7] | outcome [8] | outcome [9] | outcome [11] | outcome [13] | outcome [14] | outcome [16] | outcome [17] | outcome [20]

Cc1ccc(S(=O)(=O)Nc2cccc(C(=O)NCC(c3ccccc3)N(C)C)c2)cc1F (stereo not drawn)
active: activation [1] 84% | inhibition [6] 78% | activation [10] 37.5%
inactive: outcome [2] | outcome [3] | outcome [4] | outcome [5] | outcome [7] | outcome [9] | outcome [11] | outcome [12] | outcome [13] | outcome [14] | outcome [15] | outcome [16]

CCn1c(SCC(=O)c2cc(C)n(CC3CCCO3)c2C)nc2ccccc21 (stereo not drawn)
active: inhibition [5] 69% | activation [10] 65%
inactive: outcome [1] | outcome [2] | outcome [3] | outcome [4] | outcome [6] | outcome [7] | outcome [9] | outcome [11] | outcome [12] | outcome [13] | outcome [14] | outcome [15] | outcome [16]

O=C(N/N=C/c1cccnc1)c1ccccc1OCc1ccc(Cl)cc1
active: inhibition [5] 98% | inhibition [6] 48% | inhibition [13] 42.7%
inactive: outcome [1] | outcome [2] | outcome [3] | outcome [4] | outcome [7] | outcome [9] | outcome [10] | outcome [11] | outcome [12] | outcome [14] | outcome [15] | outcome [16]

NC(=Nc1ccccc1)Nc1ccccc1
inactive: outcome [2] | outcome [3] | outcome [4] | outcome [5] | outcome [6] | outcome [7] | outcome [8] | outcome [9] | outcome [11] | outcome [13] | outcome [14] | outcome [16] | outcome [17] | outcome [18] | outcome [19] | outcome [20]
active: activation [1] 224% | activation [10] 51% | activation [12] 94.2% | activation [15] 64.1%

CN(C)CCCN(C(=O)c1ccc(S(=O)(=O)N(C)C)cc1)c1nc2ccc(F)cc2s1
active: activation [1] 59% | inhibition [6] 37%
inactive: outcome [2] | outcome [3] | outcome [4] | outcome [5] | outcome [7] | outcome [9] | outcome [10] | outcome [11] | outcome [12] | outcome [13] | outcome [14] | outcome [15] | outcome [16]
